High-throughput results deposited in PubChem BioAssay by National Center for Advancing Translational Sciences (NCATS).
D2 antag: antagonizes the human D2 dopamine receptor; AID 485344; HEK293 TREx D2 cells, calcium flux, dopamine EC80; inhibition, % at 10 µM; 340,000 tested, 2% active; in the data active means inhibition above about 30%; inactive means below that, where a call was filed
Target sequence (P14416 whole entry, looked up): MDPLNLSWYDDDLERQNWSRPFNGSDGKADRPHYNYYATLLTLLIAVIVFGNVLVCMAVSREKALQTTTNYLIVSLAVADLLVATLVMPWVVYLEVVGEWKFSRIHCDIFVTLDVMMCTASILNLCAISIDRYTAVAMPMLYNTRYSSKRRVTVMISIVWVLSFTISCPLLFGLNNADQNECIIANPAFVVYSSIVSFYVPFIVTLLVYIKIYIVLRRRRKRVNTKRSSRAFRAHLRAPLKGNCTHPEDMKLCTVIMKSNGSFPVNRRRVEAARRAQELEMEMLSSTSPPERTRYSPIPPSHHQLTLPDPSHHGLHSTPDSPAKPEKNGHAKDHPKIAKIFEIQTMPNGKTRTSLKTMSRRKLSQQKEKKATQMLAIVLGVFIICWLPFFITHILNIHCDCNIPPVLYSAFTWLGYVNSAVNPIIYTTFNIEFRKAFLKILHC
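Tetracycline-induced HEK293 T-REx cells expressing D2 force-coupled to calcium signalling were dye-loaded, exposed to compound for 180 s, then challenged with an EC80 of dopamine; calcium flux was followed kinetically for a further 180 s.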
D2 PAM-1: positively modulates the human D2 dopamine receptor allosterically; HEK293 T-REx D2, calcium flux, EC20 dopamine potentiation; potentiation, % at 10 µM; 340,000 tested, 0.34% active;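 active means potentiation over 3 SD above the plate norm, cut at about 30% in these data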
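Using a no-wash calcium dye in inducible, force-coupled HEK293 Trex cells expressing D2, we tracked fluorescence each second for 180 s after compound, then for 180 s after EC20 dopamine to detect augmented signalling.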
D2 PAM-2: human D2 receptor positive allosteric modulation; P14416; DiscoveRx D2 beta-arrestin cells, luminescence, 90 min; 100% = 57 uM dopamine signal; potentiation, % (no concentration beside the values); 360,000 tested, 0.23% active; in the data active means potentiation above about 50%; inconclusive means mostly about 30% to 49%
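PathHunter beta-arrestin assay in DiscoveRx D2 cells. Compounds were added with an EC20 of dopamine (50 nM final) for 90 min at 37 deg C. Luminescence was read 1 h after detection reagent, with 57 uM dopamine as the EC100 control.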
D2 ag-1: human D2 receptor agonism in beta-arrestin assay. 360,000 tested, 0.084% active. P14416. AID 624465. DiscoveRx PathHunter D2 beta-arrestin, luminescence, 90 min; 100% = 57 uM dopamine signal. activation, % (test concentration not listed); in the data active means activation above about 40%; inconclusive means between about 15% and that limit
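Agonist mode: compounds alone added to overnight-plated D2 PathHunter cells for 90 min at 37 C, with 57 uM final dopamine (EC100) defining full response. Beta-arrestin recruitment detected by chemiluminescent reagent, read after 1 h at ambient temperature.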
D2 ag-2: activates the human D2 dopamine receptor; HEK293 T-REx D2 cells, calcium flux agonist mode; activation, % at 2 µM; 340,000 tested, 0.53% active; P14416;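 active means activation over 3 SD above normal in the single-dose calcium agonist read, cut at about 30% in these data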
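In this primary screen, compounds producing a positive calcium signal within 180 s of addition to tetracycline-induced, force-coupled HEK293 Trex D2 cells are flagged; cells are dye-loaded with a no-wash calcium kit beforehand.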
A number is an active result; 0 = inactive; ? = inconclusive; - = not tested or not shown; ! = a repeat was not active. An excerpt weighted towards active compounds, which were near 2.4% of everything screened.

SMILES	D2 antag	D2 PAM-1	D2 PAM-2	D2 ag-1	D2 ag-2
Cc1noc(C)c1C(=O)OC(C)C(=O)Nc1ccc(C(N)=O)cc1 (stereo not drawn)	0	0	0	0	0
C=CCn1c(SCC(=O)N2c3ccccc3Sc3ccccc32)nnc1-c1ccco1	0	0	0	0	0
C=CCOC1=CS(=O)(=O)N(Cc2ccc(Br)cc2)c2ccc(Br)cc21	-	-	0	0	-
CC(=O)Nc1nc(N)n(-c2ccccc2)n1	0	0	0	0	0
Cc1cccc(C)c1NC(=S)N/N=C/c1ccc(C(=O)O)cc1	36.2	0	0	0	0
O=C(NCc1ccccc1CN1CCCC1)c1ccc(OCc2cscn2)cc1	35	0	0	0	0
CC(C)c1ccc(NC(=O)CSC2=Nc3ccccc3C3=NC(CC(=O)NCc4ccc(F)cc4)C(=O)N23)cc1 (stereo not drawn)	-	0	-	-	0
Cn1c(SCC(=O)Nc2ccc(N3CCOCC3)c(Cl)c2)nnc1-c1ccccc1	-	-	0	0	-
COc1cc(Cl)c(C)cc1NC(=O)c1cnn(-c2ccc(C)cc2)c1-n1cccc1	-	0	-	-	0
O=C(NC1CCCC1)c1ccccc1OCc1ccccc1	0	0	0	0	0
Cc1ccccc1NC(=O)NCCCN1CCN(C)CC1	0	0	0	0	0
CCOc1ccc(N(CC(=O)NCc2ccc(OC)cc2)S(=O)(=O)c2c(C)[nH]c(=O)[nH]c2=O)cc1	-	0	0	0	0
COc1ccc(C(C(=O)NC2CCCC2)N(CCC(C)C)C(=O)CCC(=O)Nc2cc(C)on2)cc1 (stereo not drawn)	34.8	0	0	0	0
COc1ccc(S(=O)(=O)N(C)C)cc1NC(=O)CSC(C)C(=O)Nc1cc(C)on1 (stereo not drawn)	72	0	0	0	0
CCCCC(=O)N/N=C/c1ccc(N2CCOCC2)c([N+](=O)[O-])c1	59	0	0	0	0
COc1cc(CNc2ccc3[nH]c(=O)[nH]c3c2)cc(Br)c1OCc1ccccc1F	0	43.6!	0	0	0
CC(=O)c1c(OCC(=O)O)ccc2c(C)cc(=O)oc12	47	0	0	0	0
O=C(CSc1nc2c([nH]c3ccccc32)c(=O)n1-c1ccc(F)cc1)NCc1ccccc1	-	0	-	-	0
Cn1c(CN2CCCC2)c(C#N)c2ccccc21	83	0	0	0	0
CCCSC1=NC2(CCN(C(=O)NC3CCCCC3)CC2)N=C1c1ccc(OC)cc1	-	0	-	-	0
COc1ccc(S(=O)(=O)NNc2nc(C)cc(C)n2)cc1Br	52	0	0	0	0
CCOC(=O)CNC(=O)CSc1nnc(-c2ccco2)n1N	34	0	0	0	0
CCOc1ccc2c(c1)C(C)=CC(C)(C)N2C(=O)Nc1ccccc1	0	34	0	0	0
COc1ccc(C)cc1NC(=O)CCCN1C(=O)C(c2ccccc2)Oc2cccnc21 (stereo not drawn)	37.9	0	0	0	0
CN(CC1CCN(CCc2cccc(C(F)(F)F)c2)CC1)C(=O)c1ccc(F)cc1F	65	0	0	0	0
SMILES	D2 antag	D2 PAM-1	D2 PAM-2	D2 ag-1	D2 ag-2
COCCCNCCCCOc1ccc(C)cc1[N+](=O)[O-]	-	-	0	0	-
O=C(c1cc(COc2c(F)cccc2F)on1)N1CCC(c2ccccc2Cl)C1 (stereo not drawn)	0	32	0	0	0
O=C(Cn1c(=O)oc2cc(S(=O)(=O)N3CCCCC3)ccc21)NCc1ccc(Cl)cc1	-	0	-	-	0
CC(C)(C)c1cc(OC(=O)c2ccncc2)ccc1O	-	0	69	0	-
CCOC(=O)c1c(C)[nH]c(C)c1S(=O)(=O)N1CCC(C(=O)NCc2cccc(C)c2)CC1	-	0	-	-	0
CC1CC(C)CN(C(=O)/C=C/c2ccc(S(=O)(=O)N3CCOCC3)cc2)C1 (stereo not drawn)	30	0	0	0	0
COc1ccccc1N1CCN(C(=O)CCc2c[nH]c3ccccc23)CC1	45	0	0	0	0
Cc1cccc(Nc2nc(N)c([N+](=O)[O-])c(N3CCCC(C)C3)n2)c1 (stereo not drawn)	0	0	0	0	0
CCOc1ccc(C(c2c(O)cc(C)n(CCOC)c2=O)N2CCC(C)CC2)cc1 (stereo not drawn)	-	0	-	-	0
Cc1cccc(-n2c(C)nc3cc(C(=O)NCCC4=CCCCC4)ccc32)c1	-	0	-	-	0
COc1ccc(C(=O)Oc2cc(-c3ccc4c(c3)OCO4)cc(=O)c3c(C)oc(C)c23)cc1	-	0	-	-	0
CCCN1CNc2c(c(=O)[nH]c(=S)n2-c2ccccc2Cl)C1	0	68	0	0	0
COc1ccc(-c2nc(CN3CCN(c4ccccc4OC)CC3)c(C)o2)cc1	99	0	0	0	0
CCc1ccccc1NC(=O)c1ccc2c(c1)N(Cc1cccc(Cl)c1)C(=O)c1ccccc1S2(=O)=O	-	0	-	-	0
COC(=O)C(C)Sc1ccc2nnc(CCNS(=O)(=O)c3ccccc3)n2n1 (stereo not drawn)	37	0	0	0	0
O=S(=O)(c1cccc(NC(=S)Nc2ccc(Br)cc2Cl)c1)N1CCOCC1	37.8	0	0	0	0
COc1cc(CN2CCCC(N3CCc4ccccc4C3)C2)c(Cl)cc1O (stereo not drawn)	0	0	0	0	0
CCc1cc(=O)oc2cc(OCC(=O)NCCCn3ccnc3)ccc12	37.4	0	0	0	0
COc1ccc(COCC(O)CN(Cc2ccccc2)C(C)C)cc1OC (stereo not drawn)	31	0	0	0	0
CCC1(c2ccccc2)NC(=O)N(CC(=O)Nc2cc(S(=O)(=O)N3CCCCCC3)ccc2OC)C1=O (stereo not drawn)	-	-	62.9	0	-
O=C(CCCCCN1C(=O)c2ccccc2C1=O)Nc1ccccc1F	0	0	0	0	0
N/C(=N\OC(=O)c1cc(Cl)ccc1Cl)c1cccnc1	-	0	73	?	-
O=c1nc2s/c(=C\c3ccco3)c(=O)n2nc1Cc1ccc(F)cc1	35	0	0	0	0
CSc1ccccc1OCc1cc(C(=O)N2CCc3c(Cl)cccc3C2)no1	0	0	0	0	0
Cc1c(OCC(=O)NCC(O)c2ccccc2)ccc2c3c(c(=O)oc12)CCCC3 (stereo not drawn)	0	0	0	0	0
OC(COc1cccc2ccccc12)CN1CCN(c2ccc(Cl)cc2)CC1 (stereo not drawn)	0	0	0	0	0
COc1cccc(-n2c(=O)c3sccc3n(CC(=O)NC3CCCC3)c2=O)c1	0	0	0	0	0
CN1C(=O)/C(=C/c2ccccc2OCc2ccccc2)NC1=S	0	0	0	0	0
Nc1nc(Cl)nc2c1ncn2[C@@H]1O[C@H](CO)[C@@H](O)[C@H]1O	37.4	0	0	0	0
